The text below walks through data of ChEMBL document CHEMBL3433997, “St. Jude Leishmania screening dataset” (2016).

Format in all cases: functional
Test [1] deals with Solute carrier family 2, facilitated glucose transporter member 1 (Homo sapiens) (UniProt P11166). Description: ST_JUDE_LEISH: Cytotoxicity at 2uM final concentration against transgenic Leishmania Mexicana promastigotes LmGLUT1 that are glucose transport deficient and complemented with the human glucose transporter GLUT1. Activity is measured by DNA content using SYBR green in vitro.

The target in test [2] is Hexose transporter 1 (Plasmodium falciparum) (UniProt O97467). Description: ST_JUDE_LEISH: Cytotoxicity at 2uM final concentration against transgenic Leishmania Mexicana promastigotes LmPfHT that are glucose transport deficient and complemented with the Plasmodium falciparum hexose transporter. Activity is measured by DNA content using SYBR green in vitro.
The target of test [3] is Glucose transporter (Leishmania mexicana) (UniProt O61059). The experiment in a line: ST_JUDE_LEISH: Cytotoxicity at 2uM final concentration against transgenic Leishmania Mexicana promastigotes LmGT2 that are glucose transport deficient and complemented with the L. Mexicana glucose transporter 2. Activity is measured by DNA content using SYBR green in vitro.

Solute carrier family 2, facilitated glucose transporter member 1 (Homo sapiens), sequence (P11166 whole entry): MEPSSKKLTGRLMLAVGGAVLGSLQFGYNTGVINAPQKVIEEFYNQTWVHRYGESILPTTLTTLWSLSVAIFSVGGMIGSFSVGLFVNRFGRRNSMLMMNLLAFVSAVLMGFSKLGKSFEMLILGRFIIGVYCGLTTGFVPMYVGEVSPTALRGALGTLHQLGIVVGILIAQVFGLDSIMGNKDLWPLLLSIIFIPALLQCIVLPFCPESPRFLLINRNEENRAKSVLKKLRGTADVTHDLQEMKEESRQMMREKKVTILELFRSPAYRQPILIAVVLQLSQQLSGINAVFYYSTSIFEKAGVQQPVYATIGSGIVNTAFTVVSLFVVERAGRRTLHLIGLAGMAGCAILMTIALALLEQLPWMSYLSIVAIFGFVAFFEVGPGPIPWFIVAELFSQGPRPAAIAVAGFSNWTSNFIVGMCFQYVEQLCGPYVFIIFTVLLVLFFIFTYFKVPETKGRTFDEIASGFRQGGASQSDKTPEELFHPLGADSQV

What is called inhibition is the relative decrease from the control value, in per cent. Take `COc1cc(C(=O)N2CCC(CCN3CCC4(CC3)CN(S(C)(=O)=O)c3ccccc34)CC2Cc2ccc(Cl)c(Cl)c2)cc(OC)c1OC` (stereo not given): the results for the inhibition in test [1], in test [2] and in test [3] were 3.23%, 4.25% and 3.27%, respectively.
In the same order, the values of `CCOC(=O)c1cc(Cl)cc(Cl)c1OCCCON1C(=N)N=C(N)NC1(C)C` are 0.88%, 0.77% and 1.35%.
On the same counts, the results for `COc1ccc(Nc2cc(C)nc(Nc3ccc(NC(C)=O)cc3)n2)cc1` are 47%, 67.4% and 32.2%.
In the same order, the values of `O=C(N[C@@H](Cc1ccccc1)[C@H](O)CNC1CCOCC1)c1cc(C2CCCC2)cc(N2CCCCS2(=O)=O)c1` are 3.67%, 3.81% and 4.01%.
Turning to `CN(C)Cc1ccc2nc(-c3cccc(Cc4cc(Cl)ccc4OCc4ccc(Cl)cc4F)n3)[nH]c2c1`, the inhibition was -0.36% in test [1], -0.21% in test [2] and -1.22% in test [3].
Turning to `Cn1nc(C(F)(F)F)c(-c2ccc(Br)cc2)c1NC(=O)Cc1ccccc1F`, the inhibition in test [1] is -1.83%; in test [2] it was 3.22%; in test [3], -2.17%.
Take `NS(=O)(=O)c1ccc(CNc2ccc3ncc(-c4ccc(Cl)cc4)n3n2)cc1`: the inhibition in test [1] is -0.09%; in test [2], 0.08%; in test [3], -0.35%.
In the same order, the values of `O=S(=O)(Nc1ccc(CCN2CCC(N3CCCCC3)CC2)cc1)c1cccc2cccnc12` are 3.76%, 3.39% and 1.88%.
In the same order, the values of `Cc1ccccc1C1CCN(c2ncc(C(=O)Nc3ccccc3)cc2Cl)CC1` are 0.8%, 0.4% and -6.29%.
In the same order, the values of `COc1cccc(NC(=O)Cn2c(C)c(C(=O)C(F)(F)F)c3ccccc32)c1` are 2.88%, 1.7% and 2.26%.
On to `CNCCNCc1cccc(-c2ccc(-c3nc4cccc(C)c4[nH]3)cc2)c1`, for which the inhibition is -1.62% in test [1], -3.38% in test [2] and 0.95% in test [3].
On the same counts, the results for `CCOc1cc(C(=O)N[C@@H](Cc2ccccc2)[C@H](O)CNC(C)(C)c2cccc(OC)c2)cc(N2CCCS2(=O)=O)c1` are 2.48%, -0.71% and 0.74%.
In the same order, the values of `CCS(=O)(=O)Nc1ccc2c(c1)/C(=C(/Nc1ccc(CN3CCCCC3)cc1)c1ccccc1)C(=O)N2` are 83.1%, 89.4% and 82%.
On the same counts, the results for `CN(C)CCCOC(=O)c1cc2cc(-c3ccccc3)ccc2n1S(=O)(=O)Cc1ccccc1` are 5.88%, 10.6% and 1.19%.
As for `CCN(CCCN1CCCCC1)c1cc(C)nc(Nc2ccc(Cl)cc2)n1`, the inhibition was 1.87% in test [1], 2.6% in test [2] and 1.8% in test [3].
On the same counts, the results for `CC1CCCN(C(=O)C(C)Nc2cc(Cl)ccc2N2CCOCC2)C1` (stereo not given) are 1.2%, 1.09% and -0.78%.
On the same counts, the results for `CC1CCN(CC[C@H]2CCCN2S(=O)(=O)c2cccc(NC(=O)c3ccc(-c4ccccc4)cc3)c2)CC1` are 3.61%, 1.72% and -0.42%.
As for `Cc1cc(OCCCNc2nc(NCCc3ccc(O)cc3)nc(N3CCNCC3)n2)c(Cl)c(C)c1Cl`, the inhibition in test [1] is 0.58%; in test [2], 1.22%; in test [3] it was 0.27%.
In the same order, the values of `Fc1cccc(Cl)c1-c1nc(NCCC(c2ccccc2)c2ccccc2)no1` are -0.45%, 0.05% and 1.11%.
In the same order, the values of `O=C(Nc1cccnc1)c1cc(-c2cccnc2)nc2ccc(Cl)cc12` are 6.95%, 2.76% and 1.98%.
In the same order, the values of `CN1CCN(c2ccc(Nc3ncc(C#N)c(Nc4ccccc4C(N)=O)n3)cc2)CC1` are 75.6%, 81.4% and 55.1%.
Consider `COC(=O)CNC(c1ccccc1)c1cc(Br)ccc1NC(=O)c1ccccc1Br` (stereo not given), for which the inhibition is 7.18% in test [1], 16.3% in test [2] and 5.19% in test [3].
In the same order, the values of `O=C(Nc1ccc2c(c1)CCN2C1CCN(Cc2ccc(O)cc2)C1)c1ccco1` (stereo not given) are 0.95%, 2.04% and -0.34%.
For the compound `N=c1c2c(n(Cc3ccccc3)c3c1CCC3)CCCC2`, the inhibition in test [1] stood at 26.6%; in test [2] it was 28.1%; in test [3], 7.1%.
On the same counts, the results for `CN(CCc1ccccn1)Cc1ccc(-c2ccc(-c3nc4ccccc4[nH]3)s2)cc1` are -0.34%, -1.13% and -2.7%.
On the same counts, the results for `NC1=NC(c2ccccc2)(c2ccccc2)C(=O)N1CCCCc1ccccn1` are -0.54%, -0.95% and -2.5%.
In the same order, the values of `N=C(N)Nc1nc(CCCCCCCCc2csc(NC(=N)N)n2)cs1` are -1.03%, -0.76% and 1.03%.
Consider `COc1ccc(CC(=O)Nc2ccc(-c3cccc(-c4nc5cccc(C)c5[nH]4)c3)cc2)cc1O`, for which the inhibition in test [1] worked out at 3.89%; in test [2], 5.29%; in test [3] it was 5.34%.
In the same order, the values of `Cn1cc(-c2ccnc3[nH]c(-c4cccc(CNC5CCC(O)CC5)c4)cc23)cn1` (stereo not given) are 0.39%, 1.89% and 3.37%.
On the same counts, the results for `CC(C)c1ccc(-c2noc(SCC(=O)N(C)c3ccc(F)cc3)n2)cc1` are -1.33%, 0.23% and -0.55%.
With `CCCCCCCC1CC(CC(=O)Nc2ccnc3ccc(OC)cc23)CN1` (stereo not given), the inhibition turned out to be 1.6% in test [1], 0.43% in test [2] and 0.67% in test [3].
On the same counts, the results for `CN(C)CC1CCCN1Cc1ccccc1-c1cnn(C)c(=O)c1Oc1ccccc1F` (stereo not given) are 2.45%, 1.75% and 0.1%.
On the same counts, the results for `CC(C)(CNC(=O)[C@H]1CCCN1)c1nc(-c2ccc(Cl)c(O)c2)c(-c2ccncc2)[nH]1` are 8.17%, 8.03% and 8.28%.
On the same counts, the results for `N#Cc1cccc(Nc2nccc(NCC(O)c3cccc(C(F)(F)F)c3)n2)c1` (stereo not given) are 4.68%, 3.25% and -3.38%.
Take `N#Cc1cncc(-c2nc3c(N4CCCC(N)C4)cccc3n2CCNCc2ccccc2)c1` (stereo not given): the inhibition was found to be 6.64% in test [1], 5.11% in test [2] and 8.87% in test [3].
